FMDV RLuc – Primary qHTS Assay for Foot and Mouth Disease Virus Antivirals against NCGC Sytravon and CBC Compound Libraries: Renilla Luciferase Signal. 120,000 compounds, 0.32% hits. FMDV replicon cells, Renilla luciferase signal. Potency, µM (highest dose often 57.5 µM), usual class: inhibitors. AID 1745857, 2022; further: nearly all actives have a fitted effect of over 55% in size
FMDV antiviral – Primary qHTS Assay for Foot and Mouth Disease Virus Antivirals against NCGC Sytravon and CBC Compound Libraries: Firefly Luciferase Signal. FMDV antiviral cell assay, firefly luciferase signal. Potency, µM (series often up to 57.5 µM), hits mostly inhibitors. 120,000 compounds, 0.23% hits. AID 1745856, 2022; further: nearly all actives have a fitted effect of over 60% in size
Large screens that a line does not name were inactive. An excerpt weighted towards active compounds, which were near 0.4% of everything screened. The call rests on the fitted dose curve.

CCOc1ccccc1NC(=O)NCc1ccc2c(c1)CCN2C(=O)c1ccccc1	FMDV RLuc 7.1µM, FMDV antiviral 8.9µM
Cc1cc(C)cc(Oc2ccc(C#N)c(C#N)c2)c1	none
Cc1cccc(Nc2nc(C(=O)N3CCC(C)CC3)cs2)c1	FMDV RLuc 13µM, FMDV antiviral 25µM
N#CCCCCOc1ccc(-c2ccccc2)cc1	none
O=C(CCc1ncc(-c2ccccc2F)o1)Nc1ccc(N2CCOCC2)cc1N1CCOCC1	none
COc1ccc(CNC(=O)c2nc(S(=O)(=O)Cc3ccccc3)ncc2Cl)cc1	FMDV antiviral 22.4µM
CCOc1cc(C(=O)N2CCN(C(=O)OC(C)(C)C)CC2)ccc1OC	none
Cc1nn(C(C)C)c(C)c1N	none
Cc1nc2cc(NC(=O)c3cccc(Cl)c3)ccc2o1	none
CC#CC[N+](C)(C)CCCCCCCCCCCC	FMDV RLuc inconclusive, FMDV antiviral 13µM
COc1cccc(N2CCN(c3ncc4c(n3)CCN(Cc3ccc(Br)cc3)C4)CC2)c1	FMDV RLuc 4µM, FMDV antiviral 7.1µM
N#Cc1ccc(Oc2ccc(Cl)c(Oc3ccc(C#N)c(C#N)c3)c2)cc1C#N	FMDV RLuc 2.5µM, FMDV antiviral inconclusive
CC(=O)c1ccc(Oc2nc(C)nc3c2oc2ccccc23)cc1	FMDV RLuc 2.82µM, FMDV antiviral inconclusive
COc1ccccc1OC(C)C(=O)Nc1ccc(OC)c2ncccc12 (stereo not given)	none
CCCCn1c(=O)[nH]c(=O)c2c1nc(COC(=O)/C=C/c1ccc(OC)c(OC)c1)n2CC	none
Cc1[nH]c2ccccc2c1C(=O)OC(C)C(N)=O (stereo not given)	none
O=C(c1n[nH]c(=O)c2ccccc12)N1CCN(CC(F)(F)F)CC1	none
O=C(c1cc(=O)c2ccccc2o1)N1CCCC1Cc1ccccc1 (stereo not given)	none
COc1ccc(-c2nc(CSCC(=O)Nc3ccc(C#N)cc3)co2)cc1	none
CC(C)c1ccc(C(=O)COC(=O)c2ccc(N3CCOCC3)nc2)cc1	none
O=c1c2c(-c3ccc(Br)cc3)csc2ncn1-c1ccccc1	none
CC(C)C(=O)Nc1ccccc1C(C)C	none
N#CC(/C(=N/S(=O)(=O)c1ccccc1)c1ccccc1)c1nc2ccccc2s1 (stereo not given)	FMDV antiviral 28.2µM
CC(Sc1nc(-c2ccco2)nc2ccccc12)C(=O)N(C)C (stereo not given)	none
Cn1nc(CC(=O)Nc2cccc(OC(=O)c3ccc(Cl)cc3)c2)c2ccccc2c1=O	none
Cc1c(Oc2ccc(C#N)c(C#N)c2)cccc1Oc1ccc(C#N)c(C#N)c1	FMDV RLuc 2.5µM, FMDV antiviral 2.2µM
N#CCCn1c(-c2ccccc2)cc2ccccc21	none
C=CCOc1ccccc1NC(=O)c1ccccc1C	none
Cc1cccc(Oc2ccc(NC(=O)c3ccc4c(c3)NC(=O)CS4)cc2)c1	FMDV RLuc 22µM, FMDV antiviral inconclusive
O=C(NCc1cccnc1-n1cccn1)c1ccc(-c2ccc(Cl)cc2)s1	none
O=C1CSc2ccc(C(=O)Nc3ccccc3)cc2N1	none
O=C(Nc1ccccc1Cl)C1CCCN(c2ncnc3nc[nH]c23)C1 (stereo not given)	none
CCn1c2c(c(=O)n3ncc(C(=O)Nc4cc(Cl)ccc4OC)c13)CN(Cc1ccc(OC)cc1)CC2	none
O=S(=O)(c1cccc(F)c1)N1CCC(Oc2ccc(-n3cnnn3)cc2)CC1	FMDV RLuc inconclusive, FMDV antiviral 22µM
Cc1ccc(C)c(NC(=O)COC(=O)c2ccc3ccccc3n2)c1	none
CN(Cc1ccccc1)Cc1nc2c(c(=O)n(C)c(=O)n2C)n1CCc1ccccc1	none
Cn1nc(CC(=O)Nc2ccc(Cl)cc2)c2ccccc2c1=O	FMDV RLuc 2.82µM, FMDV antiviral inconclusive
CCN(CC)C(=O)c1cccc(NC(=O)c2cnc3ccccc3n2)c1	none
CCn1c(SCC(=O)Nc2ccccc2C(=O)OC)nc2ccsc2c1=O	none
O=C(Nc1c(Cl)cccc1Cl)C1=C(c2ccccc2)S(=O)(=O)CCO1	FMDV RLuc 16µM, FMDV antiviral inconclusive
COc1ccccc1NC(=O)c1ccc(NC(=O)CC2Sc3ccccc3NC2=O)cc1 (stereo not given)	none
Cc1ccc(/C=C/C(=O)c2cccs2)cc1	none
CCOc1ccc(CCN2C(=O)CCC2(C)C(=O)NCc2ccc(C)cc2)cc1 (stereo not given)	none
Cn1c(=O)c2c(nc(NCCO)n2Cc2cccc(Br)c2)n(C)c1=O	FMDV RLuc 13µM, FMDV antiviral inconclusive
Cc1cccc(OCCOC(=O)c2cc(C)nc3ccccc23)c1	none
COc1cc(CN(C(=O)c2ccc(OC(C)C)cc2)c2ccccn2)cc(OC)c1OC	FMDV RLuc 10µM, FMDV antiviral inconclusive
O=C(O)c1ccccc1C(=O)/C=C/c1ccc(Cl)cc1	FMDV RLuc 28.2µM
OC1(c2ccc(Cl)c(C(F)(F)F)c2)CCN(CCCC(c2ccc(F)cc2)c2ccc(F)cc2)CC1	FMDV RLuc 22µM
Oc1ccc2c(c1)OCCOCCOc1cc(O)ccc1OCCO2	none
Cc1cccc(C2(C(=O)C(C#N)C(=O)Nc3ccccc3F)CC2)c1 (stereo not given)	none
COc1ccc(-c2nc(CNS(=O)(=O)c3ccc(F)cc3)cs2)cc1	none
CCc1c(C)sc2c1CCN(C(=O)Nc1ccc(F)c(Cl)c1)C2c1ccc(F)cc1 (stereo not given)	FMDV RLuc inconclusive, FMDV antiviral 35µM
COc1cc(CN2CCc3nc(N4CCN(c5ncccn5)CC4)ncc3C2)cc(OC)c1OC	FMDV RLuc 7.1µM, FMDV antiviral inconclusive
Cc1cc(C)cc(NC(=O)C2CCN(c3nnc(-n4c(C)ccc4C)s3)CC2)c1	none
COc1ccc(NC(=O)C(C)Oc2cc(C)cc(C)c2)c2cccnc12 (stereo not given)	FMDV RLuc 28µM, FMDV antiviral inconclusive
COc1ccc(CNC(=O)c2nc(-c3ccccc3)oc2C)cc1OC	FMDV RLuc 18µM, FMDV antiviral inconclusive
COc1ccc(NC(=O)C(C)Oc2cccc(C)c2C)c2cccnc12 (stereo not given)	FMDV RLuc 4µM, FMDV antiviral inconclusive
Cc1cc(C)cc(NC(=O)C2CCCN2S(=O)(=O)c2ccc3c(c2)CCCC(=O)N3)c1 (stereo not given)	FMDV RLuc inconclusive
COc1ccc(C(=O)Nc2ccc(S(=O)(=O)N(Cc3ccccc3)c3ccccc3)cc2)cc1	FMDV RLuc 5µM, FMDV antiviral 5µM
CCOc1ccc(C(=O)Nc2ccc(-n3nncc3-c3ccc(OC)cc3)cc2)cc1	none
CC1CCCC(NC(=O)c2ccccc2SCC#N)C1 (stereo not given)	none
CC(C)c1ccc(NC(=O)c2ccc3c(c2)CCCN3S(C)(=O)=O)cc1	FMDV RLuc 8.91µM, FMDV antiviral inconclusive
COc1cccc(C(=O)/C(=C/c2ccccn2)c2nc3ccccc3o2)c1	FMDV RLuc inconclusive
Cc1cc(C(=O)Cn2c(Cl)nc3c2c(=O)n(C)c(=O)n3C)c(C)n1Cc1ccc(F)cc1	none
Cc1nc(C)c(-c2ccc(SCC(=O)Nc3ccc(F)c(F)c3)nn2)s1	FMDV RLuc 7.94µM, FMDV antiviral inconclusive
COc1ccc(C)cc1C(C)NC(=O)c1ccc2c(c1)OCO2 (stereo not given)	none
CCCCOC(=O)COc1ccc2c(=O)c(Oc3ccc(CC)cc3)c(C(F)(F)F)oc2c1	none
Cc1cc(-n2c(C)cc(C(=O)CSc3nnc(C(C)Oc4ccccc4F)o3)c2C)no1 (stereo not given)	none
COc1ccccc1CN(C)C(=O)NCc1ccccc1S(=O)(=O)N1CCCCC1	none
CC(C)(C)c1ccc2c(c1)OCCOCCOCCOc1cc(C(C)(C)C)ccc1OCCOCCOCCO2	FMDV RLuc 28µM, FMDV antiviral inconclusive
CC(C)C(=O)N(Cc1ccccn1)C1CC1	none
O=C(Nc1cccc(S(=O)(=O)N2CCCCC2)c1)c1ccc(OCc2cn3ccccc3n2)cc1	none

Screens from PubChem.
